Consider 40 sequences from the supplement of paper PMC6555819.

In this experiment the test system is PPARg:RXRa (NR concentration 180 nM, RXRa partner concentration 90 nM). Briefly: PBM binding z-score (relative to random genomic background probes); higher = stronger binding; sequences stand for … in GC…GCGATTGACAGCGTAGAATGAAGG
The procedure, abridged: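 The probes on custom Agilent 4×180K protein-binding microarrays were double-stranded, with 34-nt variable regions bearing direct-repeat seeds, single-nucleotide variants, half-site ablations and random human genomic background sequences. Incubation lasted 1 h with ligand-free nuclear receptor dimers in PBS pH 7.4, 2% milk, 0.02% Triton X-100, 1 mM DTT, 0.2 mg/mL BSA and 0.4 mg/ml salmon testes DNA. Antibodies against each partner (one per run) detected bound dimers, and fluorescence scans were regression-normalized. Binding z-scores take the random background probes as reference.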
TCAGACACGTGAAGGTAACTCAGGTACGCAGTCG registered a PBM binding z-score of 0.903.
For CCTACTGGGCCATTCAAAGGTCATTGATCATATG the value was 3.07.
To CGTCAAAGTTCAAGGTAACGTATCAGAAAGCAGC belongs 4.11.
To CCGTGTAGGTTATGGGGCATTCAGGCAACGGTGA belongs 2.03.
Take CGTCCAAGGTCAATGCTAGGTCCGTGAAAGCATT: the PBM binding z-score stood at 3.19.
To TCTTGTAGATCAAGCAGGTTACGAAAGCCTGAGT belongs 0.00625; to ATCTCTAGGTAAAGTTCAGTGCAAGATCGATAGA, 3.48; to AGTCAAAGTTCATCTAGGTGACGTAAGATATGCT, 7.01.
To CGTCCAAGATCAGAGAGGTCAGTGAATGCCGAGT belongs 0.376; to CAGCCTAGGTCAGAGCCAGTATAGGAGGAACGTT, 0.786.
Sequence GCTAGCTGGTCAGTAAAAGGTCACACACCGGTCG yielded a PBM binding z-score of 2.43.
TCTGCTAGCTCAACGATGGTCAGCTAATCTGCTA came in with a PBM binding z-score of -0.32.
The sequence AGAATGAGGTTATACGTAGATTAGGGAAGAAAGT showed a PBM binding z-score of 2.37.
For TCTTGTAGATCAATTGAGGTTAAGAAAGTGCGCT the value was -0.433; for GGAACGAGGGCAACTTGATAGCAGAGTTTGATGG, 1.63; for TCGAGTAAGTTAGGGGCATTCAGAATGGCGTCGA, -0.191.
Sequence CCTACTGGGCCAAAGGTCATTGCTTCCAATGCTC showed a PBM binding z-score of 11.3.
The sequence TTACCAAGGTGAAGATCGTTGATCCCTCTGTAGA yielded a PBM binding z-score of 0.457.
For CCAGGCAGGTGAAAGGTAACTCAGTCTGGTACGC the value was 5.95; for CCTCGGAGGACAGAAGGTCAGAGGTGTCCGCTTT, 0.463.
To GCGACTGGGGCAAAGCAGGTTACCATTAGGTTGG belongs 1.11.
To TCTCGGAGAACACGAAAGGTCAGAGCTCGACATC belongs 0.977; to CCTTACGGGTCAAGAGGTTATAGCACGACGAGCG, 5.44.
Regarding TAGCCTAGGTCGTGGGCCAGTATACCACGCGAAC, the PBM binding z-score was determined as 0.333.
For TCATATAGGTAAATGCTAGGTGAAGGTCCGATCT the value was 0.837; for CCGAGTAGGTTATGGGGCATTCTGGCAACGGTGA, 3.38; for TCATATAGGTTAACAGGTGAAAGTCCGTAAGTTA, 5.44.
In turn, CCTCGGAGGACAGAAGGTCAGAGATGTCCGCTTT displayed a PBM binding z-score of 0.383.
To GCTTGTAGATCAATGTTAAGAAAGACTAAGCTAA belongs -0.00589; to GGAACGAAGGCAAGTTGATAGCAGAGTTTGATGG, 0.469.
Sequence CCTAGTTGGCCAGGAGGTCACACACCGGATATGA had a PBM binding z-score of 2.42.
GATACAGGATCAAGGCCAGAGTACGCGTATTGAT came in with a PBM binding z-score of 0.979.
For ATATGTAGGTTATCGAGTCATTCAGTTTGCGCAT, the PBM binding z-score is 4.61.
In turn, ACTATCAGTTGACTTAGGGCAACCGATACGACGC came in with a PBM binding z-score of 0.908.
The sequence CATACAAGGTCAGCTAGGCCAGAGTAGGGACGGC displayed a PBM binding z-score of 3.65.
For CGTCGAAGTTCAACTAAGGTAACGTAAAGCACGC the value was 1.3; for ATATGTAGGTTATATCCGGGTCATTCAGGCTATG, 4.45.
To TCTGGTTGGTCACGGAGGTCACACACGACGGGTA belongs 3.13; to TCGAGTAGGTTAGTCGGGGCATGCAGCCAACATA, 0.2; to CCTAACGGGTCACGAGGTTATAGCACGACGAGCG, 6.41.
